Results from PubChem BioAssay (NCI).
Compounds without any hit were thinned out: in the full panel of roughly 83,000, 20% have a hit.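 Growth was measured after 48 h exposure to one concentration of compound in 96-well plates. Values under 10 count as active.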 Active and inactive are the calls of the source.

How the values were obtained:
Assay in all cases: NCI-60 one-dose screen, 48 h (100 = growth as untreated, 0 = no growth, -100 = all killed)
Conditions in all cases: 10 µM unless noted
[1] = system: SK-MEL-2 melanoma
[2] = system: EKVX NSCLC
[3] = system: SN12C renal
[4] = system: UO-31 renal
[5] = system: TK-10 renal
[6] = system: ACHN renal
[7] = system: CAKI-1 renal
[8] = system: CCRF-CEM leukemia
[9] = system: MOLT-4 leukemia
[10] = system: A498 renal

Measured: growth

CCNCCCn1c2c(c3ccc([N+](=O)[O-])cc3c1=O)C(=O)c1cc(OC)cnc1-2
active: [1] -27.8% | [2] 8.7% | [3] 1.09% | [4] -85.1% | [5] -27.6% | [6] -61.1% | [7] -58.5% | [8] 3.93% | [9] -4.26%

O=[N+]([O-])c1cc(S(=O)(=O)c2ccc(F)c([N+](=O)[O-])c2)ccc1F
inactive: [1] 112% | [2] 117% | [3] 108% | [4] 86.1% | [5] 119% | [6] 97.1% | [7] 109% | [8] 46.2% | [9] 23.2%

Cc1cccc(C)c1NCc1nc(-c2ccccc2)n[nH]1
inactive: [1] 101% | [2] 95% | [3] 105% | [4] 90.6% | [5] 101% | [6] 96.8% | [10] 100% | [8] 110% | [9] 98%

CCN1CCN(c2nc(C)cc(N(CCCNc3ccnc4cc(Cl)ccc34)Cc3ccco3)n2)CC1
inactive: [1] 75.1% | [2] 63.1% | [3] 50.6% | [4] 33.1% | [5] 108% | [6] 30.2% | [10] 78.1% | [8] 42% | [9] 43.5%

COc1cc(/C=C2\C(=O)N(CC(O)COc3cc(O)c4c(=O)cc(-c5ccccc5)oc4c3)c3ccccc32)cc(OC)c1O (configuration not stated)
inactive: [1] 82.2% | [2] 78.8% | [3] 84% | [4] 50.6% | [5] 137% | [6] 80.4% | [10] 105% | [8] 59.1% | [9] 63.8%

O=C1CCC/C=C\C[C@H]2C=C(Cl)C(=O)/C2=C/C[C@H](CCCCC(F)(F)F)OC(=O)CCC/C=C\C[C@H]2C=C(Cl)C(=O)/C2=C/C[C@H](CCCCC(F)(F)F)O1
active: [1] -45.5% [7.5 µM] | [3] -27.1% [7.5 µM] | [4] -93.3% [7.5 µM] | [5] -23% [7.5 µM] | [6] -93.1% [7.5 µM] | [10] -49.5% [7.5 µM] | [8] 3.14% [7.5 µM] | [9] 1.97% [7.5 µM]
inactive: [2] 13.3% [7.5 µM]

Brc1ccc2c(c1)c(-c1nc(-c3c[nH]c4ncccc34)cs1)cn2CCCN1CCCCC1
inactive: [1] 36.8% | [2] 50.1% | [3] 25.3% | [5] 76.2% | [10] 77%
active: [4] -52% | [6] -23.7% | [8] -35.5% | [9] -44.6%

Cn1cc(-c2csc(-c3cn(CCNC(=O)OC(C)(C)C)c4ccc(F)cc34)n2)c2cccnc21
inactive: [1] 82.4% | [2] 55.9% | [3] 85.9% | [4] 39.7% | [5] 104% | [6] 69.2% | [10] 91.1% | [8] 33.5% | [9] 31.8%

N#CC1=C(N)Oc2c(sc3c(F)cccc23)C1c1ccc(Cl)cc1 (configuration not stated)
active: [1] -3.89% | [9] 8.38%
inactive: [2] 51.4% | [3] 36.2% | [4] 41.7% | [5] 78.4% | [6] 42% | [10] 46.6% | [8] 15.1%

CCCCC[C@H]1CC=C2C(=O)C(Cl)=C[C@@H]2CC=CCCCC(=O)O[C@@H](CCCCC)CC=C2C(=O)C(Cl)=C[C@@H]2CC=CCCCC(=O)O[C@@H](CCCCC)CC=C2C(=O)C(Cl)=C[C@@H]2CC=CCCCC(=O)O1
active: [8] 7.3% [8 µM]
inactive: [1] 91.4% [8 µM] | [2] 96.6% [8 µM] | [3] 43.1% [8 µM] | [4] 76.3% [8 µM] | [5] 151% [8 µM] | [6] 69.6% [8 µM] | [10] 106% [8 µM] | [9] 10.4% [8 µM]

COc1ccc(NC(=S)N/N=C/c2ccccc2SSCCC(=O)OC[C@H]2O[C@H](O)[C@H](O)[C@@H](O)[C@@H]2O)cc1
inactive: [1] 78.9% | [2] 72.9% | [3] 81.2% | [4] 81.4% | [5] 136% | [6] 101% | [10] 93.4% | [8] 92.4% | [9] 65.4%

Cc1ccc2oc(=O)cc(-c3sc(N4CCCCC4)nc3-c3ccccc3)c2c1
inactive: [1] 93.7% | [2] 90.4% | [3] 50.2% | [4] 58% | [5] 161% | [6] 84.3% | [10] 109% | [8] 104% | [9] 97.3%

COc1ccc(-c2nc3c(c(C)nn3-c3ccc(F)cc3)c(=O)[nH]2)cc1
inactive: [1] 92.3% | [2] 81.6% | [3] 56.9% | [4] 52.1% | [5] 65.8% | [10] 70.8% | [8] 86.9% | [9] 98.1%
active: [6] 6.33%

Cc1cccc(C)c1NC(=O)CSC(=S)N1CCN(CCOCCO)CC1
inactive: [1] 95% | [2] 95% | [3] 105% | [4] 89.7% | [5] 85.8% | [6] 106% | [8] 107% | [9] 104%

COc1ccc2c(c1)c(-c1nc(-c3c[nH]c4ncccc34)cs1)cn2CCCN1CCCCC1
active: [8] -0.15% | [9] -18.9%
inactive: [1] 73.6% | [2] 51.2% | [3] 58% | [4] 36.5% | [5] 77.5% | [6] 22.3% | [10] 66.1%

Cn1cc(-c2csc(-c3cn(CCNC(=O)OC(C)(C)C)c4ccccc34)n2)c2cccnc21
inactive: [1] 88.2% | [2] 67.9% | [3] 87.8% | [4] 42.7% | [5] 122% | [6] 74.3% | [10] 82.4% | [8] 43.4% | [9] 42.3%

Cc1cc(Cl)nc(N(CCNc2ccnc3cc(Cl)ccc23)Cc2ccco2)n1
active: [4] -33.5% | [8] 8.24% | [9] 6.36%
inactive: [1] 55.8% | [2] 63.6% | [3] 33.5% | [5] 64% | [6] 17.7% | [10] 70.2%

Cn1cc(-c2csc(-c3cn(CCCN4CCCCC4)c4ccc(F)cc34)n2)c2cccnc21
inactive: [1] 93.5% | [2] 77.3% | [3] 83.9% | [4] 78.2% | [5] 99.7% | [6] 83.7% | [10] 73.4% | [9] 70.4%
active: [8] -29.9%

Cc1cc(N2CCCCC2)nc(N(CCCNc2ccnc3cc(Cl)ccc23)Cc2ccco2)n1
active: [9] 6.82%
inactive: [1] 44.8% | [2] 39.4% | [3] 36.3% | [4] 15.6% | [5] 63.2% | [6] 38.8% | [10] 46.5% | [8] 19.5%

Cc1cccc(C)c1NC(=O)CSC(=S)N1CCCCC1
inactive: [1] 97.6% | [2] 97.2% | [3] 110% | [4] 85.6% | [5] 89% | [6] 101% | [10] 99.3% | [8] 101% | [9] 87.8%

COc1ccc2c(c1)c(-c1nc(-c3c[nH]c4ncccc34)cs1)cn2CCNC(=O)OC(C)(C)C
inactive: [1] 86.6% | [2] 55.6% | [3] 84.8% | [4] 49.3% | [5] 89.2% | [6] 67.9% | [10] 85.3% | [8] 48.2% | [9] 55.7%

COc1ccc2c(c1)c(-c1nc(-c3c[nH]c4ncccc34)cs1)cn2CCN
inactive: [1] 75.2% | [2] 50.1% | [3] 78.2% | [4] 48.5% | [5] 71.9% | [6] 41.3% | [10] 72.2% | [8] 55.8% | [9] 46.4%

CCCCC[C@H]1C/C=C2/C(=O)C(Cl)=C[C@@H]2C/C=C\CCCC(=O)O1
active: [1] -45.4% | [2] -69% | [3] -26.9% | [4] -100% | [5] -56.7% | [6] -84.4% | [10] -76.2% | [8] 0.514% | [9] -2.82%

Cc1cc(N(CCCNc2ccnc3cc(Cl)ccc23)Cc2ccco2)nc(N2CCOCC2)n1
inactive: [1] 93.2% | [2] 67.6% | [3] 67.4% | [4] 46.8% | [5] 110% | [6] 95.3% | [10] 59.1% | [8] 69.2% | [9] 63.7%

C=C1C(=O)O[C@H]2[C@H]1CC/C(COC(=O)NCc1cc3ccccc3[nH]1)=C\CC[C@@]1(C)O[C@@H]21
inactive: [1] 52.7% | [2] 54.7% | [10] 92.5%
active: [3] -56.8% | [4] -100% | [5] -54.8% | [6] -75.9% | [8] 2.95% | [9] 1.8%

O=C1CCCC=CC[C@H]2C=C(Cl)C(=O)C2=CC[C@H](CCCCC(F)(F)F)OC(=O)CCCC=CC[C@H]2C=C(Cl)C(=O)C2=CC[C@H](CCCCC(F)(F)F)OC(=O)CCCC=CC[C@H]2C=C(Cl)C(=O)C2=CC[C@H](CCCCC(F)(F)F)O1
active: [8] 8.35% [6.25 µM]
inactive: [1] 90.1% [6.25 µM] | [2] 98.4% [6.25 µM] | [3] 56.3% [6.25 µM] | [4] 78.9% [6.25 µM] | [5] 148% [6.25 µM] | [6] 71.2% [6.25 µM] | [10] 101% [6.25 µM] | [9] 15.2% [6.25 µM]

COc1ccc2c(c1)c(-c1nc(-c3cn(C)c4ncccc34)cs1)cn2CCCN1CCCCC1
inactive: [1] 102% | [2] 61.6% | [3] 76.2% | [4] 62.9% | [5] 89.7% | [10] 74.7% | [9] 23.4%
active: [6] 1.33% | [8] 2.69%
